Screens from PubChem BioAssay.
Sampled rows, rich in hits. Any-hit rate of the full collection: about 2%.
Mcl1-Bid inh = disrupts binding of human Mcl-1 to Bid peptide. Q07820. TR-FRET Mcl-1/Bid-Dy647 peptide binding, 1536-well. inhibition, % at 21.7 µM. 220,000 compounds, 0.97% hits. AID 1021;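 active means compounds that cut the binding signal by more than half at the single screening dose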;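 further: His-tagged Mcl-1 with europium anti-His antibody binding Bid BH3 peptide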
Target sequence (Q07820 whole entry, looked up): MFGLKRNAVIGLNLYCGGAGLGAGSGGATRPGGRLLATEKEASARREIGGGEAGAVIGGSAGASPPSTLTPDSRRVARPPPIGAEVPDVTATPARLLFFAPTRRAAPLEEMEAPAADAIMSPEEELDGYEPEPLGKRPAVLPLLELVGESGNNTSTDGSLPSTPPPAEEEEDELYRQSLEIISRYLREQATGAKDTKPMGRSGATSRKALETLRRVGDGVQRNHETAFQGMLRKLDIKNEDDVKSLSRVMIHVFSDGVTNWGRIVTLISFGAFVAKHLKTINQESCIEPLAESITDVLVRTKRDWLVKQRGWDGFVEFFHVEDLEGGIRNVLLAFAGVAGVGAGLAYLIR
MCL1-BIM inh = disrupts human MCL1 binding to BIM-BH3 peptide | GST-MCL1 / FITC-Bim-BH3 fluorescence polarization | 320,000 compounds, 0.68% hits | Q07820 | inhibition, % at 10.9 µM;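 active means inhibition above the mean inhibition of all tested compounds plus 3 SD, set per campaign, cut at about 40% in these data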;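 further: higher means more loss of mP so more displacement of Bim peptide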
Bim-Mcl-1 = disrupts Bim peptide binding to human Mcl-1; Q07820; Bead-based flow cytometry, Bim peptide-Mcl-1 binding; inhibition, % at 10 µM; 190,000 compounds, 0.1% hits; in the data active means inhibition above about 40%
Mcl1 Noxa PPI = disrupts binding of human Mcl-1 to Noxa peptide. inhibition, % at 21.7 µM. TR-FRET Mcl-1/Noxa peptide binding, 2 h. Q07820. 220,000 compounds, 1.5% hits;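 active means compounds that cut the protein-peptide binding signal by more than 50% relative to plate controls in a single-dose test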;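 further: His-tagged Mcl-1 with rhodamine Noxa BH3 peptide and terbium anti-His antibody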
Of the large screens only hits and unclear results are named; the others gave an inactive call.

CC(=O)OCCCN1C(=O)c2cccc3cc(Br)cc(c23)C1=O	none (no result: Mcl1-Bid inh, Bim-Mcl-1, Mcl1 Noxa PPI)
O=c1[nH]c(CSc2ncccn2)nc2c1cnn2-c1ccccc1	Mcl1 Noxa PPI 58.5
CCCCNC(=S)N(CCN(C)C)Cc1cc2cc3c(cc2[nH]c1=O)OCCO3	none (no result: Mcl1-Bid inh, Bim-Mcl-1, Mcl1 Noxa PPI)
O=S(=O)(Nc1nc2ccccc2nc1NCc1ccco1)c1ccc(Cl)cc1	none
COc1ccc(C(=O)Oc2c(CN3CCOCC3)cc(Cl)c3cccnc23)cc1	Mcl1-Bid inh 54
COc1cc(/C=N/Nc2nn3cnnc3c3ccccc23)ccc1O	Mcl1 Noxa PPI 68.4
O=C(CCC(=O)c1ccc(Oc2ccccc2)cc1)Nc1cccc(Cl)c1	Mcl1-Bid inh 98
Cc1ccc(S(=O)(=O)Nc2nc3ccccc3nc2NCc2ccco2)cc1	MCL1-BIM inh 43
COc1ccc(CCNC(=O)c2ccc(Cl)cc2Cl)cc1OC	Mcl1-Bid inh 83
NC(=O)[C@@H]1CCCN1Cc1c(C(=O)N2CCc3ccccc3C2)nc2ccc(Cl)cn12	MCL1-BIM inh 43 (no result: Mcl1-Bid inh, Bim-Mcl-1, Mcl1 Noxa PPI)
COc1ccccc1NC(=O)COC(=O)c1ccc(S(=O)(=O)NCc2ccco2)cc1	none
O=C(O)c1cc(-c2ccc(Cl)cc2)n(-c2cccc(Cl)c2)n1	none (no result: Mcl1-Bid inh, Bim-Mcl-1, Mcl1 Noxa PPI)
CCOc1cccc(CN2CCCC(N3CCc4cc(OC)c(OC)cc4C3)C2)c1O (stereo unspecified)	none (no result: Mcl1-Bid inh, Bim-Mcl-1, Mcl1 Noxa PPI)
COc1cc(O)c2c(c1)OC(c1ccc(O)cc1)CC2=O (stereo unspecified)	none
CCOC(=O)C1CCCN(C(=O)CN2C(=O)/C(=C/c3ccc(OC)cc3)Oc3ccccc32)C1 (stereo unspecified)	none
CC(C)=CCC12Oc3cc(O)ccc3C1(O)Oc1cc(O)c([C@H]3C=C(C)CC(c4ccc(O)cc4O)[C@H]3C(=O)c3ccc(O)cc3O)c(O)c1C2=O (stereo partly specified)	none (no result: Mcl1-Bid inh, Bim-Mcl-1, Mcl1 Noxa PPI)
COc1ccc(-n2c(SCC(=O)NCC3CCCO3)nc3c(c2=O)SC(C)C3)cc1 (stereo unspecified)	none (no result: Mcl1-Bid inh, Bim-Mcl-1, Mcl1 Noxa PPI)
Cc1cc(Cl)ccc1-n1c(-c2cccnc2)n[nH]c1=S	Mcl1 Noxa PPI 59.3 (no result: Bim-Mcl-1)
O=c1c(C(c2ccc(O)cc2)c2c(O)nc3n(c2=O)CCS3)c(O)nc2n1CCS2	Mcl1 Noxa PPI 60
Cc1ccc(/C=C(\CCC(=O)O)c2nc3ccccc3s2)cc1[N+](=O)[O-]	none
CCc1nnc(NC(=O)c2ccc(-c3ccccc3Cl)o2)s1	Mcl1-Bid inh 53
CCc1cc(=O)oc2cc3occ(C)c3cc12	none
CCCCNC(=O)c1cn(C)c2ccc(S(=O)(=O)N3CC(C)CC(C)C3)cc2c1=O (stereo unspecified)	none (no result: Mcl1-Bid inh, Bim-Mcl-1, Mcl1 Noxa PPI)
CN(C)Cc1c(O)ccc2c3c(c(=O)oc12)CCCCC3	none
CC(=O)c1ccc(N2CCN(C(=O)CCS(=O)(=O)c3ccc4c(c3)NC(=O)CS4)CC2)cc1	none (no result: Mcl1-Bid inh, Bim-Mcl-1, Mcl1 Noxa PPI)
CC(SCC(=O)Nc1ccc(F)cc1)c1nc2ccccc2c(=O)[nH]1 (stereo unspecified)	none (no result: Mcl1-Bid inh, Bim-Mcl-1, Mcl1 Noxa PPI)
Nc1ccn(CC(=O)NCCc2ccccn2)c(=O)n1	none (no result: Mcl1-Bid inh, Bim-Mcl-1, Mcl1 Noxa PPI)
COc1cccc(CNC(=O)C2CCN(c3nnc(N4CCCC4=O)s3)CC2)c1	none (no result: Mcl1-Bid inh, Bim-Mcl-1, Mcl1 Noxa PPI)
Cc1cc(C)nc(Nc2ccc(O)cc2)n1	none (no result: Mcl1-Bid inh, Bim-Mcl-1, Mcl1 Noxa PPI)
Cc1nn(S(=O)(=O)c2ccc(F)cc2)c(C)c1S(=O)(=O)N1CCCCC1	none (no result: Mcl1-Bid inh, Bim-Mcl-1, Mcl1 Noxa PPI)
COc1ccc(/C=C2\SC(=S)N(CCC(=O)Nc3ccc(O)cc3)C2=O)cc1	none (no result: Mcl1-Bid inh, Bim-Mcl-1, Mcl1 Noxa PPI)
O=c1c2cc(Cl)ccc2nc(-c2ccccc2Cl)n1O	Mcl1-Bid inh 88.4
CCOC(=O)N1CC=C2C(C#N)=C(N)C(C#N)(C#N)[C@H](c3ccsc3)[C@H]2C1	none
CC(C)COC(=O)/C(C#N)=C/c1cn(Cc2ccccc2)c2ccccc12	Bim-Mcl-1 40.0
COc1cccc(NC(=S)NCCN2CCOCC2)c1	none
COc1cccc(CN(C)C(=O)c2ccc3nccnc3c2)c1	MCL1-BIM inh 48
COc1ccc(/C=C(\CC(=O)O)c2nc3ccccc3s2)cc1O	none
COc1ccc(C(=S)N2CCNCC2)cc1	none
O=C1S/C(=C\C=C\c2ccco2)C(=O)N1c1ccc(O)cc1	Mcl1 Noxa PPI 56
CC1=C/C(=C(/c2cc(C)c(O)c(Br)c2)c2ccccc2S(=O)(=O)O)C=C(Br)C1=O	MCL1-BIM inh 43 (no result: Mcl1-Bid inh, Bim-Mcl-1, Mcl1 Noxa PPI)
CCN1/C(=C/C=C/C=C/c2sc3ccccc3[n+]2CC)Sc2ccccc21	MCL1-BIM inh 140 (no result: Bim-Mcl-1)
O=C(O)CCc1nn2c3ccccc3n(CC(=O)c3ccccc3)c2nc1=O	Mcl1-Bid inh 74
NC(=S)N/N=C/c1ccc(C(F)(F)F)cc1	none
O=c1c(O)c(-c2cccs2)oc2ccccc12	none
CS(=O)(=O)N1CCN(c2ccc(NC(=O)C(c3ccccc3)c3ccccc3)cc2)CC1	none
C#CCn1c(=NC(=O)c2ccc(Br)s2)sc2cc(NC(C)=O)ccc21	Mcl1-Bid inh 58
O=C(CN1CCN(c2ccccn2)CC1)N1c2ccccc2Sc2ccc(C(F)(F)F)cc21	none
C/C(=N/NC(=O)CNC(=O)c1cccnc1)c1ccc(Cl)c(Cl)c1	none (no result: Mcl1-Bid inh, Bim-Mcl-1, Mcl1 Noxa PPI)
O=C1c2ccc([N+](=O)[O-])cc2NC(c2ccco2)N1/N=C/c1ccco1 (stereo unspecified)	Mcl1 Noxa PPI 84.3 (no result: Bim-Mcl-1)
COc1ccc(/C=C2\SC(=O)N(CCC(=O)Nc3ccc(S(=O)(=O)Nc4nccs4)cc3)C2=O)cc1	Mcl1 Noxa PPI 93.2
COC(=O)c1cc(Br)ccc1NC(=O)Nc1ccccc1	Mcl1 Noxa PPI 73
CCc1ccc(C2=CSC3=NCCN23)cc1	none (no result: Mcl1-Bid inh, Bim-Mcl-1, Mcl1 Noxa PPI)
Cc1cc(C)c(C)c(OCCCN(C)C)c1	Mcl1-Bid inh 53.1
CCc1ccc(NC(=O)c2ccnc(C(C)(C)C)c2)cc1	Mcl1-Bid inh 101
CNc1ccc(/C=C(\CCC(=O)O)c2nc3ccccc3s2)cc1[N+](=O)[O-]	none
CC1CN(CC(=O)Nc2nc3ccccc3s2)CC(C)O1 (stereo unspecified)	none (no result: Mcl1-Bid inh, Bim-Mcl-1, Mcl1 Noxa PPI)
CC1(C)CC(=O)C2=C(C1)Nc1ccccc1NC2c1ccc(F)cc1 (stereo unspecified)	MCL1-BIM inh 45 (no result: Mcl1-Bid inh, Bim-Mcl-1, Mcl1 Noxa PPI)
Cc1ccc(S(=O)(=O)N(CC(=O)NCCSc2ccccn2)c2ccccc2F)cc1	none (no result: Mcl1-Bid inh, Bim-Mcl-1, Mcl1 Noxa PPI)
CCn1nc(C(=O)Nc2ccc(S(=O)(=O)Nc3nccs3)cc2)c2ccccc2c1=O	Mcl1 Noxa PPI 64
COc1ccc(/C=C/C(=O)C(C(N)=O)=C2SCCS2)cc1	none
CCOC(=O)c1ccc(N=C2SC(C(=O)Nc3ccc(C(=O)O)cc3)CC(=O)N2Cc2cccs2)cc1 (stereo unspecified)	none
Cc1c(O)cc2c(c1O)C(=O)CC(c1ccc(O)cc1)O2 (stereo unspecified)	Mcl1-Bid inh 64.9, Mcl1 Noxa PPI 85.7
CC(C)(C)c1ccc(C(=O)O[C@H]2[C@H](Cc3ccccc3)NS(=O)(=O)[C@H]3C[C@@H]4C=C[C@]23O4)cc1	none (no result: Mcl1-Bid inh, Bim-Mcl-1, Mcl1 Noxa PPI)
CCOC(=O)C1=C(c2ccccc2)NC(=O)NC1c1ccc(N(C)C)cc1 (stereo unspecified)	Mcl1 Noxa PPI 61
FC(F)(F)c1ccc(Cl)c(N/N=C/c2ccc(N3CCOCC3)s2)c1	Mcl1 Noxa PPI 67
COc1ccccc1NC(=O)COc1cc(Br)c(CNCCCN2CCOCC2)cc1OC	Mcl1-Bid inh 89
